Reference: PubChem BioAssay (NCI)
The panel holds about 83,000 compounds, 20% with a hit somewhere; the sample as a whole holds those more often.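 96-well plates, one dose, 48 hours. Percent growth reported; active if below 10.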 A number with no mark means an inactive call. Calls of active or inactive are those of the source.

Legend:
Experiment in all cases: NCI-60 one-dose screen, 48 h (100 = growth as untreated, 0 = no growth, -100 = all killed)
Conditions in all cases: 10 µM unless noted
[1] = test system: NCI-H23 lung
[2] = test system: NCI-H226 lung
[3] = test system: NCI-H322M lung
[4] = test system: HOP-62 NSCLC
[5] = test system: NCI-H460 lung
[6] = test system: HOP-92 NSCLC
[7] = test system: NCI-H522 lung
[8] = test system: A549/ATCC NSCLC
[9] = test system: 786-0 renal
[10] = test system: COLO 205 colon
[11] = test system: DU-145 prostate
[12] = test system: K-562 leukemia
[13] = test system: MALME-3M melanoma
[14] = test system: MDA-MB-231 breast
[15] = test system: RXF 393 renal
[16] = test system: SF-268 CNS
[17] = test system: SF-295 CNS
[18] = test system: SF-539 CNS
[19] = test system: UACC-257 melanoma
[20] = test system: M14 melanoma

| Compound | growth [1] | growth [2] | growth [3] | growth [4] | growth [5] | growth [6] | growth [7] | growth [8] | growth [9] | growth [10] | growth [11] | growth [12] | growth [13] | growth [14] | growth [15] | growth [16] | growth [17] | growth [18] | growth [19] | growth [20] |
| --- | --- | --- | --- | --- | --- | --- | --- | --- | --- | --- | --- | --- | --- | --- | --- | --- | --- | --- | --- | --- |
| N#CC1=C(c2cccs2)Nc2c(c(-c3ccccc3)nn2-c2ccccc2)C12C(=O)Nc1ccc(Cl)cc12 (stereo not given) | 23.8% | 51.6% | 47.1% | 28.8% | 6.17% (active) | -8.79% (active) | 3.38% (active) | 24.4% | 22.3% | -29.2% (active) | 50.5% | 11.1% | 76.3% | 21.5% | -11.4% (active) | 23.2% | 12.9% | 20.5% | 63.5% | 16.5% |
| CCCCNc1ccc2c3c(cccc13)C(=O)N(c1cccc(-c3nn(-c4ccccc4)cc3-c3nc4ccccc4s3)c1)C2=O | 93.1% | 83.5% | 104% | 107% | 110% | 100% | 99.1% | 117% | 101% | 109% | 106% | 89.5% | 103% | 99.1% | 98.5% | 109% | 104% | 101% | 113% | 99.6% |
| COc1cc(CNC(=O)C[C@H](C)CCC=C(C)C)ccc1OCc1cn(-c2ccccc2F)nn1 | 68.3% | 73.3% | 92.7% | 46.7% | 89% | 4.63% (active) | 57.1% | 80.6% | 43.6% | 112% | 102% | 81.6% | 78.3% | 66.8% | 38.4% | 58.9% | 45.2% | 44.6% | 94% | 94.8% |
| COC(=O)c1ccc(-c2c(-c3ccccc3)c(F)c3oc(C(=O)OC)c(N)c3c2-c2ccccc2)cc1 | 87% | 100% | 97.1% | 94% | 99.7% | 85.1% | 83.4% | 98.9% | 103% | 99.7% | 104% | 85.1% | 99.9% | 99.3% | 95.6% | 91.6% | 89.7% | 90% | 111% | 98.2% |
| Cc1nn(-c2ccccc2)c2nc(C)n(CC(=O)N/N=C/c3ccccc3O)c(=O)c12 | 28.8% | 21.6% | 29.4% | 31.3% | 4.76% (active) | 62.5% | 6.39% (active) | 26.2% | 18.5% | 16.8% | 48.9% | 18.4% | 47.4% | 34.2% | 25.9% | 47.6% | 23.6% | 21.8% | 2.59% (active) | 2.09% (active) |
| CCCN(CCC)S(=O)(=O)c1ccc(C(=O)O)cc1.CCCN(CCC)S(=O)(=O)c1ccc(C(=O)O)cc1.[Cl][Pt+2][Cl].[NH2-].[NH2-] | -44.1% (active) | 23.2% | 42.6% | 30.4% | 0.596% (active) | 5.16% (active) | -54.9% (active) | 33% | 14% | -57.7% (active) | 13.2% | 9.96% (active) | -98.1% (active) | -22.8% (active) | -59.6% (active) | 17.5% | 32.9% | 15.6% | -0.891% (active) | 33% |
| COc1ccc(C2=NN(C(=O)[C@H]3[C@@H](c4ccco4)c4sc(=O)[nH]c4S[C@@H]3C)C(c3ccc4ccccc4c3)C2)cc1 (stereo not given in full) | 33.8% | 29.3% | 49.1% | 59.7% | 23.8% | 29.1% | 4.06% (active) | 17.6% | 44.6% | 7.92% (active) | 62.7% | 16% | 50.6% | 47.5% | 11.2% | 45.3% | 38.6% | 28.6% | 43.2% | 24.1% |
| CCC1(OC(=O)c2ccccc2SSCCOC(=O)CCCCC2SCC3NC(=O)NC32)C(=O)OCc2c1cc1n(c2=O)Cc2cc3ccccc3nc2-1 (stereo not given) | 15.4% | 41.6% | 83.6% | 39.4% | 13.3% | 32.7% | 42.3% | 47% | 50.9% | 79.3% | 35.3% | 52.8% | 55.8% | 82.5% | 82% | 38.5% | 5.6% (active) | 29.4% | 12.8% | 40.1% |
| COc1ccc(C(=O)c2cc(C(C)=O)c3c(C)cc(C)cn23)cc1 | 47.7% | 44.4% | 76.8% | 34.5% | 45.4% | 46.8% | 2.3% (active) | 45.3% | 45.4% | 92.7% | 66.9% | 86.4% | 72.1% | 75.3% | 8.06% (active) | 23.5% | 31% | 23.8% | 79.2% | 84.9% |
| COc1ccc2[nH]c(O)c(N=Nc3nc(-c4ccccc4)cs3)c2c1 | 23.9% | 11.2% | 26.5% | 21.3% | 12.3% | -8.09% (active) | 8.94% (active) | 2.49% (active) | -44.8% (active) | 30% | 34.6% | 28.9% | 22.5% | 60.1% | 4.35% (active) | 17.1% | -8.96% (active) | -11.9% (active) | 59.3% | 55.6% |
| N#Cc1c(-c2ccc(F)cc2)nc(SCc2ccc(F)cc2)nc1N1CCNCC1 | -61.3% (active) | 76.9% | 36.1% | -65.4% (active) | -85.1% (active) | -64.9% (active) | -70.4% (active) | -74.8% (active) | -79.1% (active) | -68.8% (active) | -3.44% (active) | 0.722% (active) | -97.8% (active) | -93.6% (active) | -64.7% (active) | 41.5% | -79.9% (active) | -98.9% (active) | -90.7% (active) | -88.4% (active) |
| COc1ccc(NC(=O)NN2C(=O)c3ccccc3N(C)C2c2ccc(OC)cc2)cc1 (stereo not given) | 100% | 106% | 95.8% | 97.8% | 109% | 102% | 93% | 108% | 65.8% | 103% | 107% | 95.6% | 95% | 98.9% | 112% | 107% | 101% | 100% | 103% | 70.3% |
| COc1ccc(N=Nc2c(N)nn3c(-c4cc5cc(Br)ccc5oc4=O)ccnc23)cc1 | -4.72% (active) | -42.1% (active) | 30.1% | 2.1% (active) | 3.1% (active) | -3.29% (active) | 0.558% (active) | 39.3% | 5.11% (active) | 35.8% | 37.3% | 48.4% | 46.4% | -27.3% (active) | -41.8% (active) | 23.2% | -33.6% (active) | 15.6% | 78.1% | 52.5% |
| Nc1cc2ccccc2c(=O)n1NC(=O)c1ccc(Br)cc1 | 81.8% | 69% | 74.4% | 101% | 98.6% | 103% | 96.7% | 100% | 107% | 114% | 109% | 101% | 89.7% | 66.8% | 112% | 89.8% | 103% | 67.5% | 104% | 91.7% |
